Assay outcomes: PubChem, several laboratories
aSyn 5UTR inh: 5' untranslated region of α-synuclein, MLPCN primary screen; alpha-synuclein 5'UTR reporter, inhibitor activity; inhibition, % (tested at 7.5 µM); 300,000 compounds, 0.82% hits; in the data active = inhibition above about 60%; inconclusive = no clear call, values can overlap the other calls;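 note: H4 neuroglioblastoma cells stably carrying SNCA 5'UTR luciferase fusion; 0% = DMSO wells and 100% = positive control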
APP 5UTR inh: APP translation inhibition; SH-SY5Y APP 5'UTR-luciferase reporter, luminescence; inhibition, % at 2 µM; 190,000 compounds, 0.82% hits;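 active = inhibition above a set limit, derived from the sample mean plus 3 SD, cut at about 45% in these data; inconclusive = one replicate passes the limit while the other fails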
IEC-6 tox: counter-screen for KLF5 inhibitors: cytotoxicity in IEC-6 cells. IEC-6 cytotoxicity, luminescence viability. inhibition, % at 5 µM. 290,000 compounds, 0.78% hits. AID 1825; in the data active = inhibition above about 22%;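 note: 0% = plate median of test compound wells and 100% = cytotoxic reference compound wells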
KLF5 inh: kruppel-like factor 5 inhibition. 290,000 compounds, 0.23% hits. inhibition, % at 5 µM. AID 1700. DLD-1 KLF5 promoter-luciferase reporter, luminescence;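 active = inhibition above a per-plate limit of that plate's mean compound inhibition plus 3 SD, cut at about 60% in these data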;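 note: 0% = DMSO wells and 100% = LY294002 at 200 µM; higher means less KLF5 promoter-driven luciferase light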
BaF3 parental: reduces parental Ba/F3 cell viability, JAK2V617F counter-screen. inhibition, % at 5.6 µM. CellTiter-Glo ATP luminescence. 220,000 compounds, 1.1% hits;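 active = inhibition above a per-campaign cutoff, the mean inhibition of all tested compounds plus 3 SD, cut at about 27% in these data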;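 note: 0% = DMSO wells and 100% = JAK Inhibitor I control wells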
Ba/F3 V617F tox: loss of viability in JAK2V617F-driven Ba/F3 cells. 220,000 compounds, 1.1% hits. inhibition, % at 5.6 µM. Ba/F3 EpoR-JAK2V617F viability, ATP luminescence;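 active = inhibition above the campaign mean plus 3 SD over all tested compounds, cut at about 24% in these data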;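 note: cytokine-independent growth of Ba/F3 cells driven by EpoR plus mutant JAK2; 0% = DMSO-treated cells and 100% = JAK inhibitor I control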
Numbers without * were called inactive; u = inconclusive; x = no result given. In the library only some 2.1% were active in any assay of this set; here they are far more common.

SMILES	aSyn 5UTR inh	APP 5UTR inh	IEC-6 tox	KLF5 inh	BaF3 parental	Ba/F3 V617F tox
CCS(=O)(=O)c1ccc(N=Nc2ccc(O)c3ncccc23)c(OC)c1	78*	63*	-9	-13	8	0
COc1ccc(C(=O)c2ccc(Cl)cc2)cc1	-38	-2	8	2	6	1
COc1ccc(OC)c(C(=O)Nc2c(O)ccc3ccccc23)c1	16	x	x	x	x	x
Cc1ccc(NC(=O)/C(=C/c2cccs2)NC(=O)c2ccco2)cc1	2	3	-2	-11	29*	-3
CN1/C(=C\C(=O)COC(=O)c2ccccc2O)C(C)(C)c2ccccc21	-8	x	2	1	2	-1
O=C(/C=C/c1ccccc1)Nc1cc(NC(=O)/C=C/c2ccccc2)cc(C(=O)O)c1	-21	x	-4	-4	x	x
Cc1cc(NC(=O)CCC(=O)N(Cc2ccco2)C2(C(=O)NC3CCCCC3)CCN(C)CC2)no1	17	9	1	-17	89*	0
COc1ccc(N/C=C2\CCc3ccccc3C2=O)cc1	94*	-156	1	-30	8	4
CC/C(=N\NC(=O)c1ccncc1)C12CC3CC(CC(C3)C1)C2	13	52*	0	-12	4	4
COc1ccc(OC)c(-c2cc(C(=O)N/N=C/c3ccc(F)cc3)c3ccccc3n2)c1	14	x	x	x	x	x
CC1CCc2cc(F)ccc2N1C(=O)c1ccc2c(c1)OCO2 (centres undefined)	5	-10	6	-1	36*	32*
COc1ccc(/C=N/NC(=O)c2ccncc2)cc1COc1ccc(NC(C)=O)cc1	80*	x	-2	-15	1	0
CC(C)(C)NC(=O)/C(=C/c1ccco1)c1ccccc1	5	-13	2	-17	5	1
CCc1ccccc1NC(=S)NN	-7	92*	-1	-4	3	0
COc1ccc(NS(=O)(=O)c2ccc(N3CCOCC3)c(NC(=O)c3ccccc3Cl)c2)cc1	15	-2	2	6	42*	43*
CCCCC(=O)NC(c1ccc(Cl)cc1Cl)c1ccc2cccnc2c1O (centres undefined)	92*	x	7	45	x	x
Cc1cccc(-n2ncc3c(N(C)C4CCCCC4)ncnc32)c1	66*	x	x	x	x	x
N#CC(C#N)=C1C=CC=CN1/C(=C\c1ccccc1)C(=O)c1cccs1	-9	-6	3	-16	-2	-4
CCc1ccc(S(=O)(=O)/N=C2\C=CC(=O)c3ccccc32)cc1	-22	35	7	-3	4	-2
CC(C)(C)C(=O)NC(=S)Nc1ccccc1C(=O)Nc1ccccc1	7	17	1	-22	95*	-2
Cc1ccc(NC(=O)/C=C/c2ccc([N+](=O)[O-])s2)cc1	-212	84*	-1	-16	2	-1
O=C(NC(Nc1ncc(S(=O)(=O)c2ccc([N+](=O)[O-])cc2)s1)(C(F)(F)F)C(F)(F)F)c1ccc(Cl)cc1	73*	-12	-4	11	4	0
O=C(c1ccc2c(=O)n(-c3ccccc3)c(=S)[nH]c2c1)N1CCCCC1	4	-2	1	-21	64*	45*
CSc1ccc(CN2CCC(n3nccc3NC(=O)c3ccccc3C)CC2)cc1	0	x	3	-10	x	x
CCCCCCn1c(NCC)nc2c1c(=O)n(C)c(=O)n2C	-11	2	16	-15	59*	54*
SMILES	aSyn 5UTR inh	APP 5UTR inh	IEC-6 tox	KLF5 inh	BaF3 parental	Ba/F3 V617F tox
c1ccc(-c2c[nH]c3[n+]2CCCCC3)cc1	5	7	0	-21	6	3
CC(C)(C)SCCNS(=O)(=O)c1ccc2ccccc2c1	1	10	0	-3	0	-2
CN[C@H]1CCc2cc(OC)c(OC)c(OC)c2-c2ccc(N(C)CC(OC)OC)c(=O)cc21	70*	x	10	4	x	x
CCCCn1c(=O)[nH]c(=O)c2c1nc(CN1C(=O)c3ccccc3S1(=O)=O)n2CCC	-1	-19	-6	-24	3	0
CC(C)n1cc(/C=C/c2cc[n+](C)cc2)c2ccccc21	-4	x	10	-12	x	x
CCOc1ccc2nc(NC(=O)Nc3ccccc3)sc2c1	-131	-148	6	-143	11	7
Cn1c(=O)n(C)c2cc(NS(=O)(=O)c3ccc4c(c3)CCCC4)ccc21	-33	2	19	-33	28*	25*
COc1ccc(-c2cc(-c3ccc(Cl)cc3)c(C#N)c(SCC(=O)O)n2)cc1	-6	x	-2	-24	x	x
Cc1cccc(NS(=O)(=O)c2cnc[nH]2)c1	11	4	4	-20	93*	4
Cc1ccc(CNC(=O)CN(C)S(=O)(=O)c2ccc(F)cc2)cc1	-32	x	x	x	x	x
Cc1ccccc1-c1nc(-c2ccccn2)no1	95*	-90	16	10	12	11
O=C(c1cc(-c2ccc(Cl)cc2Cl)on1)N1CCOCC1	80*	-196	1	-91	5	2
COC(=O)c1cc(S(=O)(=O)NCCN2CCN(c3ccccc3F)CC2)c[nH]1	1	x	-4	4	x	x
CCCCCC(=O)c1c(C)[nH]c(C(=O)OCC)c1C	11	-20	1	-32	1	-3
CNC[C@H](Cc1ccccc1)NC[C@@H](Cc1cccc2ccccc12)NCCc1ccc(C)cc1	123*	x	-4	7	x	x
O=C(Cc1cccc2ccccc12)N/N=C/c1ccc(Sc2cccc3cccnc23)o1	2	54*	0	-2	1	-4
CCN(Cc1ccccc1)S(=O)(=O)c1ccc(C(=O)Nc2nnc(C)o2)cc1	24	x	17	42	x	x
O=C(OCCOCCN=C1NS(=O)(=O)c2ccccc21)c1ccccc1Br	-17	x	6	-10	x	x
CN(C)c1cc[n+](Cc2c(Cl)cccc2Cl)cc1	8	2	-5	6	80*	98*
COc1ccc(-c2cc(C(=O)NN)[nH]n2)cc1	-59	84*	-1	-48	-1	-3
Cc1cccc(COC(=O)Nc2ccc(NC(=O)c3ccccc3Cl)cc2)c1	18	x	4	-7	x	x
O=C(c1ccccc1)c1cc(Cl)ccc1N1C(=O)C=CC1=O	x	80*	-2	-24	11	6
CCc1ccc(-c2cc(C)no2)cc1S(=O)(=O)N1CCN(c2cc(C)ccc2C)CC1	-6	x	1	-11	x	x
CN(Cc1cn(C)nc1-c1ccc(Oc2ccccc2)cc1)C1CCOC1 (centres undefined)	18	x	-2	-13	4	-1
N=c1c(C(=O)NCC2CCCO2)cc2c(=O)n3ccccc3nc2n1Cc1ccccc1 (centres undefined)	-6	x	-4	-42	x	x
CCC(=O)NC1CCN(C(=S)NC)CC1	-1	6	-12	1	62*	-6
